Measured values from PubChem BioAssay.
Unmarked numbers belong to inactive results. The rule behind the calls is not given here.

Assay: inhibitors of hydroxyurea-induced Chk1 phosphorylation, primary screen, imaging, HeLa, phospho-Chk1 antibody, percent positive cells (AID 1186)
Conditions: hydroxyurea-induced phospho-Chk1 immunofluorescence imaging, higher = more signal

Row | SMILES | z-score
1 | [N-]=[N+]=NCc1ccccc1C[C@]1(C(=O)N2CCOCC2)N=C(c2ccc(OCCCO)cc2)O[C@H]1c1ccccc1CN=[N+]=[N-] | -0.597
2 | C=CCNC(=O)[C@@H]1[C@H]2C(=O)O[C@H](c3ccccc3)[C@H](c3ccccc3)N2[C@H](c2ccccc2OCCO)[C@@]12C(=O)N(C(=O)OCCOC)c1ccc(C#CCCO)cc12 | -0.37
3 | CC(C)=CCN(C(=O)C#Cc1ccccc1)[C@H](CO)c1ccccc1 | -0.956
4 | Cc1ccccc1C(O)C1C=CC2C(=O)N(c3ccccc3)C(=O)C2N1Nc1ccccc1F (configuration not stated) | 1.27
5 | C=CC[C@]1(C(=O)NCc2ccccc2)COC(c2ccc(OCCCO)cc2)=N1 | -0.059
6 | C=C(/C(=C/C[C@@H](OC(C)=O)c1ccccc1OCCO)c1cc(C(=O)OC)ccc1OC)C(C)C | 0.689
7 | CCCC=C(CCC)[C@@H](NS(=O)(=O)c1ccc(Cl)cc1)c1ccccc1 | 0.081

Assay: inhibitors of hydroxyurea-induced Chk1 phosphorylation, primary screen, imaging, HeLa, phospho-Chk1 nuclear intensity (AID 1187); note: test concentration not given here
Conditions: hydroxyurea-induced phospho-Chk1 immunofluorescence imaging, higher = more signal

Row | SMILES | z-score
8 | CCCCC(O)C1C=CC2C(=O)N(C)C(=O)C2N1Nc1ccccc1 (configuration not stated) | -0.0493
9 | O=C1C2C=CC(C(O)c3cccs3)N(Nc3ccccc3)C2C(=O)N1c1ccccc1 (configuration not stated) | -0.649
10 | COC(=O)[C@@]1(Cc2ccccc2)[C@@H]2[C@@H](CC(=O)[C@H]2CC(=O)C(=O)N(C)C)CN1C(=O)c1ccccc1 | 0.082
11 | CC=CC(O)C1C=CC2C(=O)N(C)C(=O)C2N1NC(=O)OC(C)(C)C (configuration not stated) | -0.0345
12 | CN(C)C(=O)[C@]1(Cc2ccccc2)N=C(c2ccc(OCCCO)cc2)O[C@@H]1c1ccccc1 | -0.755
13 | C=CCC(OC(C)=O)[C@@H]1[C@@H](N(Cc2cccc3ccccc23)C(=O)c2ccc(-c3ccccc3)cc2)c2cc(OCCCO)ccc2N1C(=O)c1ccc2ccccc2n1 (some centres not stated) | -0.14
14 | C=CCC(OC(C)=O)[C@@H]1[C@@H](N(Cc2ccc(-c3ccccc3)cc2)C(=O)c2ccc(-c3ccccc3)cc2)c2cc(OCCCO)ccc2N1C(=O)c1ccc2ccccc2n1 (some centres not stated) | 0.352
15 | NC(=O)NCC#Cc1ccc2c(c1)[C@]1(C(=O)N2)[C@H](C(=O)N2CCCCCCC2)[C@H]2C(=O)O[C@H](c3ccccc3)[C@H](c3ccccc3)N2[C@@H]1c1ccc(O)cc1 | -0.144
16 | C=CCC(OC(C)=O)[C@@H]1[C@@H](N(Cc2ccc(-c3cccc(C(F)(F)F)c3)o2)C(=O)Cc2ccc(F)cc2)c2cc(OCCCO)ccc2N1C(=O)c1ccc2ccccc2c1 (some centres not stated) | 0.835
17 | O=C1C2C=CC(C(O)c3ccc([N+](=O)[O-])cc3)N(Nc3ccccc3)C2C(=O)N1c1ccccc1 (configuration not stated) | -0.168
18 | O=C1c2ccccc2[C@@]2(Cc3ccccc3N(Cc3ccccc3)C2=O)[C@H](c2ccc(CO)cc2)N1Cc1ccccc1 | 0.435
19 | CCOC(=O)C[C@H]1[C@H](OC(=O)Cc2ccc3c(c2)OCO3)[C@@H](NC(=O)c2ccccc2)c2cc(OCCCO)ccc2N1C(=O)Cc1ccc(OC)cc1 | -1.25
20 | CCOC(=O)C[C@H]1[C@H](OC(=O)c2ccc(-c3ccccc3)cc2)[C@@H](NC(=O)CC(C)C)c2cc(OCCCO)ccc2N1C(=O)Cc1ccc(OC)cc1 | 0.254
21 | CC(C)CNC(=O)[C@@H]1c2ccccc2C(=O)N(C2Cc3ccccc3C2)[C@H]1c1ccc(CO)cc1 | -0.121
22 | C=C(COC)C(=O)CC[C@@H](OC(C)=O)c1ccc(OCCO)cc1 | 0.241
23 | COCCOC(=O)N1C(=O)[C@@]2(c3cc(C#CC4(O)CCCCCC4)ccc31)[C@H](c1ccc(OCCO)cc1)N1[C@H](c3ccccc3)[C@H](c3ccccc3)OC(=O)[C@H]1[C@@H]2C(=O)N1CCCCCCC1 | 0.222
24 | [N-]=[N+]=NCc1ccccc1C[C@]1(C(=O)O)COC(c2ccc(OCCCO)cc2)=N1 | -0.313
25 | N[C@@H](Cc1ccccc1)Cn1cc(C2(O)CCCCC2)nn1 | 0.426

Row | SMILES | z-score
26 | Cc1ccc(F)cc1S(=O)(=O)N[C@@H]1CCN(Cc2ccc3[nH]ccc3c2)C1 | -0.075
27 | COCCOC(=O)N1C(=O)[C@@]2(c3cc(C#CC4=CCCCC4)ccc31)[C@H](c1ccccc1OCCO)N1[C@H](c3ccccc3)[C@H](c3ccccc3)OC(=O)[C@H]1[C@@H]2C(N)=O | -0.167
28 | CC1(C)OC[C@@]23C=C(Br)[C@@H](C[C@H]12)[C@@]1(CO1)C3=O | -0.682
29 | CN1C(=O)C2C=CC(C(O)c3ccc(-c4ccccc4)s3)N(Nc3ccccc3)C2C1=O (configuration not stated) | -0.316
30 | C=C(COC)/C(=C/C[C@H](OC(=O)c1ccncc1)c1ccc(OCCO)cc1)c1cc(C(=O)OC)ccc1OC | 0.159
31 | COCCn1c(C(=O)N2CCCC2)cc2c1C[C@H]1CN(C(=O)c3ccccc3)[C@@](Cc3ccccc3)(C(=O)OC)[C@@H]21 | 0.412
32 | CCC[C@@H]1C=C(C(=O)OCC)[C@H](c2ccccc2)N1S(=O)(=O)c1ccc(C)cc1 | 0.0243
33 | COCC(=C=CC[C@@H](O)c1cccc(OCCO)c1)C[C@@H](O)COCc1ccccc1 | -0.407
34 | CC(C)[C@@H](C(=O)O)n1cc(-c2ccccc2)nn1 | 0.0268
35 | CN(C)CCCCNC(=O)[C@H]1C[C@H]2C(=O)NCC(=O)N2[C@H]1c1cccc(OCCO)c1 | -0.538
36 | [N-]=[N+]=NCc1ccccc1C[C@]1(C(=O)N2CCOCC2)N=C(c2ccc(OCCCO)cc2)O[C@H]1c1ccccc1CN=[N+]=[N-] | -0.736
37 | C=CCNC(=O)[C@@H]1[C@H]2C(=O)O[C@H](c3ccccc3)[C@H](c3ccccc3)N2[C@H](c2ccccc2OCCO)[C@@]12C(=O)N(C(=O)OCCOC)c1ccc(C#CCCO)cc12 | -0.538
38 | CC(C)=CCN(C(=O)C#Cc1ccccc1)[C@H](CO)c1ccccc1 | -0.6
39 | Cc1ccccc1C(O)C1C=CC2C(=O)N(c3ccccc3)C(=O)C2N1Nc1ccccc1F (configuration not stated) | 1.11
40 | C=CC[C@]1(C(=O)NCc2ccccc2)COC(c2ccc(OCCCO)cc2)=N1 | -0.0405
41 | C=C(/C(=C/C[C@@H](OC(C)=O)c1ccccc1OCCO)c1cc(C(=O)OC)ccc1OC)C(C)C | 0.766
42 | CCCC=C(CCC)[C@@H](NS(=O)(=O)c1ccc(Cl)cc1)c1ccccc1 | 0.268
